Measured values reported in PubChem BioAssay AID1159580 (chemical genetic matrix, 2015).
Screen size: about 5,500 compounds; about 2,000 (36%) were called active. Not shown: some 18% with an inconclusive outcome. Rule as the data show it: active = normalized growth mostly below about 0.91 (no sharp cut-off); inconclusive = no clear call, values can overlap the other calls; inactive = mostly above about 0.92. Some of the results follow.

Assay: chemical genetic growth profiling, strain panel (AID 1159580);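 also: tested at 20 µM; growth read once vehicle control cultures reached saturation at 30 °C; 1 = growth at the plate median or of vehicle wells; lower values mean less growth of the strain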
Settings: growth OD

Measured: normalized growth

O[C@H]1C=C2CCN3Cc4cc5c(cc4C(C23)[C@@H]1O)OCO5 (stereo partly specified)
inactive: S. cerevisiae deletion strains, locus YBR021W, strain FUR4, hits give low values 1.05 | S. cerevisiae deletion strains, locus YDL185W, strain tfp1, hits give low values 0.965 | S. cerevisiae deletion strains, locus YKL068W, hits give low values 0.953 | S. cerevisiae deletion strains, locus YLR039C, strain RIC1, hits give low values 1.08 | S. cerevisiae deletion strains, locus YMR307W, strain GAS1, hits give low values 1.35 | S. cerevisiae deletion strains, locus YNL298W, strain CLA4, hits give low values 0.931 | S. cerevisiae deletion strains, locus YOL006C, strain TOP1, hits give low values 0.726 | S. cerevisiae deletion strains, locus YPR141C, strain kar3, hits give low values 0.976 | S. cerevisiae deletion strains, locus YPR163C, strain tif3, hits give low values 0.931
active: S. cerevisiae deletion strains, locus YBR229C, strain ROT2, hits give low values 0.665 | S. cerevisiae deletion strains, locus YCL029C, strain bik1, hits give low values 0.331 | S. cerevisiae deletion strains, locus YDL035C, strain GPR1, hits give low values 0.434 | S. cerevisiae deletion strains, locus YDL074C, strain BRE1, hits give low values 0.485 | S. cerevisiae deletion strains, locus YDL101C, strain DUN1, hits give low values 0.575 | S. cerevisiae deletion strains, locus YDL192W, strain arf1, hits give low values 0.591 | S. cerevisiae deletion strains, locus YDR101C, strain arx1, hits give low values 0.272 | S. cerevisiae deletion strains, locus YDR162C, strain NBP2, hits give low values 0.566 | S. cerevisiae deletion strains, locus YDR318W, strain mcm21, hits give low values 0.466 | S. cerevisiae deletion strains, locus YDR388W, hits give low values 0.514 | S. cerevisiae deletion strains, locus YDR502C, strain sam2, hits give low values 0.412 | S. cerevisiae deletion strains, locus YEL061C, strain CIN8, hits give low values 0.737 | S. cerevisiae deletion strains, locus YER110C, hits give low values 0.573 | S. cerevisiae deletion strains, locus YER155C, strain BEM2, hits give low values 0.87 | S. cerevisiae deletion strains, locus YER167W, strain BCK2, hits give low values 0.5 | S. cerevisiae deletion strains, locus YGL078C, strain dbp3, hits give low values 0.812 | S. cerevisiae deletion strains, locus YGL086W, strain mad1, hits give low values 0.541 | S. cerevisiae deletion strains, locus YGL248W, strain PDE1, hits give low values 0.398 | S. cerevisiae deletion strains, locus YGR078C, strain PAC10, hits give low values 0.615 | S. cerevisiae deletion strains, locus YGR135W, strain pre9, hits give low values 0.459 | S. cerevisiae deletion strains, locus YGR252W, strain gcn5, hits give low values 0.636 | S. cerevisiae deletion strains, locus YHR079C, strain IRE1 (second series), hits give low values 0.38 | S. cerevisiae deletion strains, locus YHR094C, strain hxt1, hits give low values 0.478 | S. cerevisiae deletion strains, locus YHR129C, strain ARP1, hits give low values 0.613 | S. cerevisiae deletion strains, locus YHR200W, strain rpn10, hits give low values 0.549 | S. cerevisiae deletion strains, locus YIL066C, strain RNR3, hits give low values 0.678 | S. cerevisiae deletion strains, locus YIL073C, strain SPO22, hits give low values 0.402 | S. cerevisiae deletion strains, locus YIL125W, strain kgd1, hits give low values 0.857 | S. cerevisiae deletion strains, locus YIR030C, strain dcg1, hits give low values 0.558 | S. cerevisiae deletion strains, locus YJL095W, strain BCK1, hits give low values 0.448 | S. cerevisiae deletion strains, locus YJL134W, strain LCB3, hits give low values 0.757 | S. cerevisiae deletion strains, locus YJL168C, strain set2, hits give low values 0.837 | S. cerevisiae deletion strains, locus YJL187C, strain SWE1 (second series), hits give low values 0.373 | S. cerevisiae deletion strains, locus YJR075W, strain HOC1, hits give low values 0.53 | S. cerevisiae deletion strains, locus YKL009W, strain mrt4, hits give low values 0.858 | S. cerevisiae deletion strains, locus YKL085W, strain MDH1 (second series), hits give low values 0.897 | S. cerevisiae deletion strains, locus YKL085W, strain MDH1, hits give low values 0.897 | S. cerevisiae deletion strains, locus YKL190W, strain CNB1, hits give low values 0.659 | S. cerevisiae deletion strains, locus YKR001C, strain vps1, hits give low values 0.558 | S. cerevisiae deletion strains, locus YLR058C, strain SHM2, hits give low values 0.395 | S. cerevisiae deletion strains, locus YLR102C, strain apc9, hits give low values 0.49 | S. cerevisiae deletion strains, locus YLR268W, strain sec22, hits give low values 0.454 | S. cerevisiae deletion strains, locus YLR330W, strain CHS5, hits give low values 0.656 | S. cerevisiae deletion strains, locus YLR342W, strain FKS1 (second series), hits give low values 0.483 | S. cerevisiae deletion strains, locus YLR371W, strain rom2, hits give low values 0.55 | S. cerevisiae deletion strains, locus YLR418C, strain cdc73, hits give low values 0.707 | S. cerevisiae deletion strains, locus YML016C, strain PPZ1, hits give low values 0.632 | S. cerevisiae deletion strains, locus YML032C, strain rad52, hits give low values 0.367 | S. cerevisiae deletion strains, locus YML124C, strain tub3, hits give low values 0.538 | S. cerevisiae deletion strains, locus YMR078C, strain ctf18, hits give low values 0.713 | S. cerevisiae deletion strains, locus YMR223W, strain ubp8, hits give low values 0.33 | S. cerevisiae deletion strains, locus YNL067W, strain RPL9B, hits give low values 0.495 | S. cerevisiae deletion strains, locus YNL128W, strain TEP1, hits give low values 0.466 | S. cerevisiae deletion strains, locus YNL233W, strain BNI4, hits give low values 0.557 | S. cerevisiae deletion strains, locus YNL250W, strain rad50, hits give low values 0.852 | S. cerevisiae deletion strains, locus YNL271C, strain bni1, hits give low values 0.908 | S. cerevisiae deletion strains, locus YNL307C, strain MCK1, hits give low values 0.694 | S. cerevisiae deletion strains, locus YNR052C, strain pop2, hits give low values 0.605 | S. cerevisiae deletion strains, locus YOL012C, strain htz1 2.41 [resistant] | S. cerevisiae deletion strains, locus YOL147C, strain pex11, hits give low values 0.498 | S. cerevisiae deletion strains, locus YOR061W, strain CKA2, hits give low values 0.565 | S. cerevisiae deletion strains, locus YOR069W, strain VPS5, hits give low values 0.657 | S. cerevisiae deletion strains, locus YOR136W, strain idh2, hits give low values 0.731 | S. cerevisiae deletion strains, locus YOR144C, strain elg1, hits give low values 0.47 | S. cerevisiae deletion strains, locus YOR184W, strain ser1, hits give low values 0.545 | S. cerevisiae deletion strains, locus YOR316C, strain cot1, hits give low values 0.599 | S. cerevisiae deletion strains, locus YPL055C, strain LGE1, hits give low values 0.627 | S. cerevisiae deletion strains, locus YPL241C, strain CIN2, hits give low values 0.74 | S. cerevisiae deletion strains, locus YPR119W, strain clb2, hits give low values 0.715 | S. cerevisiae deletion strains, locus YPR167C, strain met16, hits give low values 0.523 | S. cerevisiae deletion strains, strain wtn01, hits give low values 0.449 | S. cerevisiae strains, strain wild type, hits give low values 0.448
